# Measured values taken from PubChem BioAssay AID1159580 (chemical genetic matrix, 2015).
# Where “and” joins values, the source holds several entries; their conditions need not be identical. Equal entries are not always repeated. In all, about 5,500 compounds went through this assay and about 2,000 (36%) were called active. Not shown: some 18% with an inconclusive outcome. This is one part of the list. A number with no mark means an inactive call. Rule as the data show it: active = normalized growth mostly below about 0.91 (no sharp cut-off); inconclusive = no clear call, values can overlap the other calls; inactive = mostly above about 0.92.
# Experiment: chemical genetic growth profiling, strain panel (AID 1159580);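 also: tested at 20 µM; growth read once vehicle control cultures reached saturation at 30 °C; 1 = growth at the plate median or of vehicle wells; lower values mean less growth of the strain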
# Details: growth OD
structure (smiles),measurement,setting,value
Clc1ccc2c(c1)C(N1CCNCC1)=Nc1ccccc1O2,normalized growth,"S. cerevisiae deletion strains, locus YKL068W, active compounds read low",0.996
same,normalized growth,"S. cerevisiae deletion strains, locus YKL085W, strain MDH1 (second series), active compounds read low",1.01
same,normalized growth,"S. cerevisiae deletion strains, locus YKL085W, strain MDH1, active compounds read low",1.01
same,normalized growth,"S. cerevisiae deletion strains, locus YKL160W, strain elf1, active compounds read low",1.01
same,normalized growth,"S. cerevisiae deletion strains, locus YKL190W, strain CNB1, active compounds read low",0.996
same,normalized growth,"S. cerevisiae deletion strains, locus YKR001C, strain vps1, active compounds read low",1.03
same,normalized growth,"S. cerevisiae deletion strains, locus YKR026C, strain gcn3, active compounds read low",0.983
same,normalized growth,"S. cerevisiae deletion strains, locus YKR091W, strain srl3, active compounds read low",0.989
same,normalized growth,"S. cerevisiae deletion strains, locus YLL001W, strain dnm1, active compounds read low",0.987
same,normalized growth,"S. cerevisiae deletion strains, locus YLL026W, active compounds read low",1
same,normalized growth,"S. cerevisiae deletion strains, locus YLL041C, strain sdh2, active compounds read low",1
same,normalized growth,"S. cerevisiae deletion strains, locus YLR027C, strain aat2, active compounds read low",0.986
same,normalized growth,"S. cerevisiae deletion strains, locus YLR039C, strain RIC1, active compounds read low",1.32
same,normalized growth,"S. cerevisiae deletion strains, locus YLR058C, strain SHM2, active compounds read low",0.979
same,normalized growth,"S. cerevisiae deletion strains, locus YLR102C, strain apc9, active compounds read low",0.993
same,normalized growth,"S. cerevisiae deletion strains, locus YLR113W, strain HOG1, active compounds read low",1.02
same,normalized growth,"S. cerevisiae deletion strains, locus YLR221C, strain rsa3, active compounds read low",0.985
same,normalized growth,"S. cerevisiae deletion strains, locus YLR258W, strain gsy2, active compounds read low",0.991
same,normalized growth,"S. cerevisiae deletion strains, locus YLR262C, strain YPT6 (second series), active compounds read low",1.04
same,normalized growth,"S. cerevisiae deletion strains, locus YLR262C, strain YPT6, active compounds read low",1.38
same,normalized growth,"S. cerevisiae deletion strains, locus YLR268W, strain sec22, active compounds read low",1.08
same,normalized growth,"S. cerevisiae deletion strains, locus YLR320W, strain mms22, active compounds read low",0.967
same,normalized growth,"S. cerevisiae deletion strains, locus YLR330W, strain CHS5, active compounds read low",0.988
same,normalized growth,"S. cerevisiae deletion strains, locus YLR342W, strain FKS1 (second series), active compounds read low",0.901
same,normalized growth,"S. cerevisiae deletion strains, locus YLR342W, strain FKS1, active compounds read low",0.955
same,normalized growth,"S. cerevisiae deletion strains, locus YLR357W, strain rsc2, active compounds read low",0.97
same,normalized growth,"S. cerevisiae deletion strains, locus YLR370C, strain arc18, active compounds read low",0.993
same,normalized growth,"S. cerevisiae deletion strains, locus YLR371W, strain rom2, active compounds read low",0.968
same,normalized growth,"S. cerevisiae deletion strains, locus YLR384C, strain iki3, active compounds read low",0.977
same,normalized growth,"S. cerevisiae deletion strains, locus YLR418C, strain cdc73, active compounds read low",0.981
same,normalized growth,"S. cerevisiae deletion strains, locus YML016C, strain PPZ1, active compounds read low",0.981
same,normalized growth,"S. cerevisiae deletion strains, locus YML032C, strain rad52, active compounds read low",1.01
same,normalized growth,"S. cerevisiae deletion strains, locus YML120C, strain ndi1, active compounds read low",1.01
same,normalized growth,"S. cerevisiae deletion strains, locus YML124C, strain tub3, active compounds read low",0.979
same,normalized growth,"S. cerevisiae deletion strains, locus YMR058W, strain fet3, active compounds read low",0.981
same,normalized growth,"S. cerevisiae deletion strains, locus YMR078C, strain ctf18, active compounds read low",0.983
same,normalized growth,"S. cerevisiae deletion strains, locus YMR125W, strain sto1, active compounds read low",0.928
same,normalized growth,"S. cerevisiae deletion strains, locus YMR129W, active compounds read low",1.01
same,normalized growth,"S. cerevisiae deletion strains, locus YMR205C, strain PFK2, active compounds read low",0.998
same,normalized growth,"S. cerevisiae deletion strains, locus YMR223W, strain ubp8, active compounds read low",0.962
same,normalized growth,"S. cerevisiae deletion strains, locus YMR231W, strain pep5, active compounds read low",0.487 (active)
same,normalized growth,"S. cerevisiae deletion strains, locus YMR263W, strain SAP30, active compounds read low",0.979
same,normalized growth,"S. cerevisiae deletion strains, locus YMR307W, strain GAS1, active compounds read low",1.15
same,normalized growth,"S. cerevisiae deletion strains, locus YNL067W, strain RPL9B, active compounds read low",1.01
same,normalized growth,"S. cerevisiae deletion strains, locus YNL071W, strain lat1, active compounds read low",0.972
same,normalized growth,"S. cerevisiae deletion strains, locus YNL128W, strain TEP1, active compounds read low",0.975
same,normalized growth,"S. cerevisiae deletion strains, locus YNL153C, strain GIM3, active compounds read low",1.01
same,normalized growth,"S. cerevisiae deletion strains, locus YNL175C, strain NOP13, active compounds read low",1
same,normalized growth,"S. cerevisiae deletion strains, locus YNL183C, strain NPR1, active compounds read low",0.966
same,normalized growth,"S. cerevisiae deletion strains, locus YNL197C, strain WHI3, active compounds read low",1.01
same,normalized growth,"S. cerevisiae deletion strains, locus YNL209W, strain ssb2, active compounds read low",0.991
same,normalized growth,"S. cerevisiae deletion strains, locus YNL224C, strain SQS1, active compounds read low",1.02
same,normalized growth,"S. cerevisiae deletion strains, locus YNL233W, strain BNI4, active compounds read low",1
same,normalized growth,"S. cerevisiae deletion strains, locus YNL248C, strain rpa49, active compounds read low",0.998
same,normalized growth,"S. cerevisiae deletion strains, locus YNL250W, strain rad50, active compounds read low",0.981
same,normalized growth,"S. cerevisiae deletion strains, locus YNL271C, strain bni1, active compounds read low",0.994
same,normalized growth,"S. cerevisiae deletion strains, locus YNL298W, strain CLA4, active compounds read low",0.97
same,normalized growth,"S. cerevisiae deletion strains, locus YNL307C, strain MCK1, active compounds read low",0.983
same,normalized growth,"S. cerevisiae deletion strains, locus YNL322C, strain KRE1 (second series), active compounds read low",0.986
same,normalized growth,"S. cerevisiae deletion strains, locus YNL322C, strain KRE1, active compounds read low",0.99 and 0.992
same,normalized growth,"S. cerevisiae deletion strains, locus YNR049C, strain mso1, active compounds read low",0.995
same,normalized growth,"S. cerevisiae deletion strains, locus YNR052C, strain pop2, active compounds read low",0.97
same,normalized growth,"S. cerevisiae deletion strains, locus YOL006C, strain TOP1, active compounds read low",1.06
same,normalized growth,"S. cerevisiae deletion strains, locus YOL012C, strain htz1",1.29
same,normalized growth,"S. cerevisiae deletion strains, locus YOL147C, strain pex11, active compounds read low",1
same,normalized growth,"S. cerevisiae deletion strains, locus YOR001W, strain rrp6, active compounds read low",0.937
same,normalized growth,"S. cerevisiae deletion strains, locus YOR061W, strain CKA2, active compounds read low",0.969
same,normalized growth,"S. cerevisiae deletion strains, locus YOR069W, strain VPS5, active compounds read low",0.991
same,normalized growth,"S. cerevisiae deletion strains, locus YOR070C, strain gyp1, active compounds read low",1
same,normalized growth,"S. cerevisiae deletion strains, locus YOR080W, strain dia2, active compounds read low",0.989
same,normalized growth,"S. cerevisiae deletion strains, locus YOR083W, strain WHI5 (second series), active compounds read low",1.13 [resistant] (active)
same,normalized growth,"S. cerevisiae deletion strains, locus YOR083W, strain WHI5, active compounds read low",0.937
same,normalized growth,"S. cerevisiae deletion strains, locus YOR106W, strain vam3, active compounds read low",0.953
same,normalized growth,"S. cerevisiae deletion strains, locus YOR136W, strain idh2, active compounds read low",0.975
same,normalized growth,"S. cerevisiae deletion strains, locus YOR144C, strain elg1, active compounds read low",0.99
same,normalized growth,"S. cerevisiae deletion strains, locus YOR184W, strain ser1, active compounds read low",1.01
same,normalized growth,"S. cerevisiae deletion strains, locus YOR231W, strain MKK1, active compounds read low",1.02
same,normalized growth,"S. cerevisiae deletion strains, locus YOR265W, strain rbl2, active compounds read low",0.992
same,normalized growth,"S. cerevisiae deletion strains, locus YOR270C, strain vph1, active compounds read low",0.818
same,normalized growth,"S. cerevisiae deletion strains, locus YOR290C, strain snf2, active compounds read low",0.948
same,normalized growth,"S. cerevisiae deletion strains, locus YOR316C, strain cot1, active compounds read low",0.987
same,normalized growth,"S. cerevisiae deletion strains, locus YPL051W, strain arl3, active compounds read low",0.987
same,normalized growth,"S. cerevisiae deletion strains, locus YPL055C, strain LGE1, active compounds read low",0.989
same,normalized growth,"S. cerevisiae deletion strains, locus YPL078C, strain atp4, active compounds read low",0.991
same,normalized growth,"S. cerevisiae deletion strains, locus YPL106C, strain sse1, active compounds read low",0.966
same,normalized growth,"S. cerevisiae deletion strains, locus YPL240C, strain hsp82, active compounds read low",0.978
same,normalized growth,"S. cerevisiae deletion strains, locus YPL241C, strain CIN2, active compounds read low",1 and 0.992
same,normalized growth,"S. cerevisiae deletion strains, locus YPL256C, strain CLN2, active compounds read low",1.03
same,normalized growth,"S. cerevisiae deletion strains, locus YPR119W, strain clb2, active compounds read low",0.994
same,normalized growth,"S. cerevisiae deletion strains, locus YPR141C, strain kar3, active compounds read low",0.956
same,normalized growth,"S. cerevisiae deletion strains, locus YPR163C, strain tif3, active compounds read low",0.986
same,normalized growth,"S. cerevisiae deletion strains, locus YPR167C, strain met16, active compounds read low",0.988
same,normalized growth,"S. cerevisiae deletion strains, strain wtn01, active compounds read low",0.991
same,normalized growth,"S. cerevisiae strains, strain wild type, active compounds read low",0.977
